Screens as filed in PubChem BioAssay.
Only some compounds are listed: those with a hit (about 0.93% of all), similar ones and a draw of the others.
TAR Tat displ: HIV-1 TAR-Tat binding disruption; HIV-1 TAR RNA, Tat peptide displacement FRET; hits give high values; AID 1259389; actives 0.6% (n = 100,000); z-score (concentration not given with the values); active means z-score of 3 or more in at least 2 runs
CDC25B-CDK2 inh: human CDC25B-CDK2/CyclinA binding inhibition. P30305+P24941. HTRF CDC25B-CDK2/CyclinA binding, anti-His/anti-Flag; hits give high values. z-score (no concentration beside the values). actives 0.72% (n = 94,000). AID 1259370; in the data active means z-score above about 3.2
Numbers without * were called inactive.

Screening COc1ccc(CCNCc2ccc(OC)c(OC)c2)cc1OC returned TAR Tat displ -1.2 and CDC25B-CDK2 inh -0.56.
For CC(C)=CCCC1=CC(=O)c2c(O)ccc(O)c2C1=O the results were TAR Tat displ 34*.
`CCOc1cc(C2SCC(=O)Nc3c2c(C)nn3-c2nc3ccccc3s2)ccc1O` (centres undefined) gave TAR Tat displ 0.69 and CDC25B-CDK2 inh -1.1.
[Cl-].[Cl][Pt].[NH2-].[NH2-].c1ccncc1 was read as CDC25B-CDK2 inh 3.7*.
`COc1cccc(CN2CCN(Cc3cc(Br)ccc3O)CC2)c1` gave TAR Tat displ 0.7 and CDC25B-CDK2 inh 16*.
Screening COc1cc2c3c(c1OC)-c1ccccc1CC3N(C)CC2 (centres undefined) returned TAR Tat displ -9.2.
For Cc1nn(-c2nc3ccccc3s2)c2c1C(c1ccc(O)c(O)c1)SCC(=O)N2 (centres undefined) the results were TAR Tat displ 6.5* and CDC25B-CDK2 inh -1.9.
Fc1ccc(CNCCc2c[nH]c3ccccc23)cc1F was read as TAR Tat displ -0.12 and CDC25B-CDK2 inh 16*.
N#CC(NC(=O)CCl)=C(Cl)Cl was read as CDC25B-CDK2 inh 2.6.
`CCCCP(=O)(O)CCCC` gave CDC25B-CDK2 inh 0.52.
For COc1cc2c(cc1OC)-c1c(OC)c(OC)cc3c1C(C2)N(C)CC3 (centres undefined) the results were TAR Tat displ 6.3* and CDC25B-CDK2 inh -6.7.
For COc1cc2c(cc1O)CC1c3c(cc(O)c(OC)c3-2)CCN1C (centres undefined) the results were TAR Tat displ 7.7*.
For Fc1ccccc1CNCCc1c[nH]c2ccccc12 the results were TAR Tat displ 0.3 and CDC25B-CDK2 inh 2.3.
`CN(C)[C@@H]1C(=O)C(C(N)=O)=C(O)[C@@]2(O)C(=O)C3=C(O)c4c(O)cccc4[C@@](C)(O)[C@H]3[C@H](O)[C@@H]12` gave TAR Tat displ 22*.
Screening N#CC1=C(N)Oc2c(c(=O)oc3ccccc23)C1c1ccc(Br)cc1 (centres undefined) returned CDC25B-CDK2 inh 1.1.
`CCCOC(=O)c1sc2nc3c(cc2c1N)CN(C)CC3` gave TAR Tat displ -1.7 and CDC25B-CDK2 inh -1.9.
COc1cc2c3c(c1O)-c1c(cccc1OC)CC3N(C)CC2 (centres undefined) was read as TAR Tat displ -11 and CDC25B-CDK2 inh -0.03.
Screening O=[N+]([O-])c1ccc(O)c([N+](=O)[O-])c1 returned TAR Tat displ 1.9.
`Fc1ccc(N2CCN(Cc3c(F)cccc3F)CC2)cc1` gave TAR Tat displ 0.44.
Screening CC[C@@H](CO)NC(=O)[C@@H]1C=C2c3cccc4c3c(cn4C)C[C@H]2N(C)C1 returned CDC25B-CDK2 inh 1.1.
CCC(C)C(=O)O[C@H]1[C@H](O)C2C(CN3CC(C)CCC3[C@@]2(C)O)C2C[C@]34O[C@]5(O)C(OC(=O)C(C)(O)C(C)O)CC[C@@]3(C)C5C(OC(C)=O)[C@@H](OC(C)=O)C4[C@@]21O (some centres undefined) was read as TAR Tat displ 0.53.
COc1ccc(-c2cccc3c2CCNC3)cc1 was read as TAR Tat displ -0.9 and CDC25B-CDK2 inh -3.1.
Screening Cc1nn(-c2nc3ccccc3s2)c2c1C(c1cc(F)cc(F)c1)SCC(=O)N2 (centres undefined) returned TAR Tat displ -0.02 and CDC25B-CDK2 inh -1.8.
CCCCN1C(C)=NS(=O)(=O)c2cc(C(=O)N(CC)CC)ccc21 was read as TAR Tat displ -0.34.
CCCCCn1c(C)c(C(=O)c2cccc3ccccc23)c2ccccc21 was read as TAR Tat displ 0.1.
COc1ccc2sc(N(CCN(C)C)C(=O)COc3ccccc3)nc2c1 was read as TAR Tat displ 2.9.
For CC[C@@H](CO)NC(=O)[C@@H]1C=C2c3cccc4[nH]cc(c34)C[C@H]2N(C)C1 the results were TAR Tat displ 0.85 and CDC25B-CDK2 inh 4.2*.
